Bioassay records as filed in PubChem BioAssay.
Only some compounds are listed: those with a hit (about 11% of all), similar ones and a draw of the others.
G9a inh = qHTS Assay for Inhibitors of Histone Lysine Methyltransferase G9a | actives 8.8% (n = 350,000) | G9a H3K9 monomethylation, AlphaScreen, 2 h | AID 504332, 2011 | Potency, µM (highest dose often 102 µM), usual class: inhibitors; further: nearly all actives have a fitted effect of over 75% in size
Target sequence (Q96KQ7 913-1193 limits assumed): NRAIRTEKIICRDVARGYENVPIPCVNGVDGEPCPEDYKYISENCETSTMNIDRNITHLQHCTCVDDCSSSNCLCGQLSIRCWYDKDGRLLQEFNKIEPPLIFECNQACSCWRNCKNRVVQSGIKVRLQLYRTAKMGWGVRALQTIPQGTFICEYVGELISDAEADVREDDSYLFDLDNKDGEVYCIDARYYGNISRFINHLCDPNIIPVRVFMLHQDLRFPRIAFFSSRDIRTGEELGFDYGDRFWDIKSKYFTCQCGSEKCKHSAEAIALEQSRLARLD
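Chemiluminescent proximity detection of H3K9 monomethylation, read after 10 min bead incubation in the dark. Reaction: 20 nM G9a, 500 nM biotin-H3K9 peptide, 20 uM SAM cofactor, 2 h, room temperature, following 15 min enzyme-compound preincubation.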
L3MBTL1 inh = qHTS Assay for the Inhibitors of L3MBTL1; Lethal(3)malignant brain tumor-like protein 1 (Homo sapiens), Q9Y468; AlphaScreen L3MBTL1–H3K9me1 peptide binding; Potency, µM (titrated, usually from 57.1 µM), usual class: inhibitors; actives 0.66% (n = 230,000); AID 485360, 2010; further: nearly all actives have a fitted effect of over 60% in size
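AlphaScreen proximity signal between nickel-chelate acceptor and streptavidin donor beads (final 10 ug/mL) reports binding of 50 nM L3MBTL1 to 75 nM biotin-H3 K9me1 peptide; complex incubated with compounds 30 min at room temperature; cefsulodin titration as control.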
PI5P4Ka inh = qHTS for Inhibitors of phosphatidylinositol 5-phosphate 4-kinase (PI5P4K). PI5P4Kalpha enzyme, ADP-Glo luminescence, 60 min; active compounds read low. max response, %. actives 1.2% (n = 330,000). AID 652105, 2013; active means max response of -50% or lower; inconclusive means between -30% and -50%; inactive means -30% or higher; further: value at the top dose of about 77 µM
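qHTS, 1536-well: enzyme/substrate mix, compound by pin tool, 5 microM ATP final; RT 60 min; ADP-Glo reagents 1 (45 min) then 2 (30 min); luminescence.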
HP1b binding inh = HTS for Inhibitors of HP1-beta Chromodomain Interactions with Methylated Histone Tails. actives 0.56% (n = 390,000). AlphaScreen HP1-beta / biotin-H3K9me3 peptide binding. AID 540317, 2011. Potency, µM (titrated, usually from 114 µM), actives largely listed as inhibitors. Chromobox protein homolog 1 (Homo sapiens), P83916; further: nearly all actives have a fitted effect of over 70% in size
Target sequence (P83916 whole entry, looked up): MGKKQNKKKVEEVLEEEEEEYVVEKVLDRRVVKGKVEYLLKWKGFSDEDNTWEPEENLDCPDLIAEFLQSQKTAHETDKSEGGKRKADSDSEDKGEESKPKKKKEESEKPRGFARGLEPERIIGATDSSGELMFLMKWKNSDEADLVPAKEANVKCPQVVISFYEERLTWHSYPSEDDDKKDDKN
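AlphaScreen: HP1-beta (50 nM) preformed 30 min with biotin-H3(1-18)K9me3 peptide (50 nM) in PBS pH 7.4, 0.01% Tween-20. Compound added for 30 min at RT, then streptavidin donor/nickel chelate acceptor beads (10 ug/mL) for 30 min.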
JMJD2A Tudor = qHTS Assay for Inhibitors of JMJD2A-Tudor Domain. Lysine-specific demethylase 4A (Homo sapiens), O75164. AlphaScreen JMJD2A-Tudor / H3K4me3 peptide binding. actives 4.4% (n = 390,000). Potency, µM (titrated, usually from 114 µM), usual class: inhibitors; further: nearly all actives have a fitted effect of over 50% in size
BAZ2B inh = qHTS Assay for Inhibitors of BAZ2B | actives 4.4% (n = 360,000) | AID 504333, 2011 | Bromodomain adjacent to zinc finger domain protein 2B (Homo sapiens), Q9UIF8 | AlphaScreen BAZ2B-H3K14Ac peptide displacement | Potency, µM (doses to about 114 µM), most hits filed as inhibitors; further: nearly all actives have a fitted effect of over 60% in size
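Inhibition is scored as reduced AlphaScreen emission. The BAZ2B/b-H3(5-23)K14Ac complex (50 nM each) in PBS pH 7.4, 0.01% Tween-20 meets compound (up to 110 uM) for 30 min at RT before bead addition.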
Each line names hits and unclear results; the compound was inactive in the other large screens. Unless noted, the call rests on the fitted dose curve; in most records, active means well fitted inhibition curve with a large enough effect; inconclusive means small, poorly fitted or top-dose-only effect; inactive means no such curve, though single readings can be large or run the other way.

O=S(=O)(Nc1ccc(N2CCCCC2)cc1)c1cccs1	G9a inh 35µM, JMJD2A Tudor inconclusive, BAZ2B inh inconclusive (no result: PI5P4Ka inh)
CCOc1ccc(/C=N/Nc2ccccn2)cc1OC	JMJD2A Tudor inconclusive (no result: BAZ2B inh)
Cc1c(CNC2CCC(C)CC2)c(C(=O)O)c(C)n1Cc1ccc(Cl)cc1 (stereo not drawn)	BAZ2B inh inconclusive (no result: L3MBTL1 inh, PI5P4Ka inh)
CCCCOCC(O)CCc1n[nH]c(=S)n1-c1ccccc1 (stereo not drawn)	JMJD2A Tudor inconclusive (no result: G9a inh)
CCOC(=O)c1c(N)n(-c2cccc(OC)c2)c2nc3ccccc3nc12	none (no result: L3MBTL1 inh, PI5P4Ka inh)
COc1ccc(OC)c(NCc2cccn2-c2nnc(N3CCC(C)CC3)s2)c1	G9a inh 7.9µM, HP1b binding inh inconclusive, JMJD2A Tudor inconclusive (no result: L3MBTL1 inh, PI5P4Ka inh)
O=C(OCC#CCSc1nnc(-c2cccc3ccccc23)o1)c1cc2ccccc2s1	none (no result: G9a inh, L3MBTL1 inh, PI5P4Ka inh, HP1b binding inh, BAZ2B inh)
CCOC(=O)CCCNC(=O)c1cncc(O)c1	G9a inh 56µM, BAZ2B inh inconclusive (no result: L3MBTL1 inh)
Cc1ccc(S(=O)(=O)NNC(=S)NCC2CCCO2)cc1 (stereo not drawn)	G9a inh 25µM (no result: L3MBTL1 inh)
CC(C)C1=CC2=CCC3C(C)(C(=O)O)CCCC3(C)C2CC1 (stereo not drawn) (tested in a mixture with another compound)	G9a inh 71µM (no result: PI5P4Ka inh, HP1b binding inh, JMJD2A Tudor)
CC(=O)c1ccc(-c2cnc3c(NC=O)cc(-c4cccc(C(=O)N(C)C)c4)cn23)cc1	PI5P4Ka inh -59.1 (no result: G9a inh, L3MBTL1 inh, HP1b binding inh, JMJD2A Tudor, BAZ2B inh)
CCC(C(=O)Nc1ccccc1OC)n1c(C(=O)OC)cc2sc(Cl)cc21 (stereo not drawn)	none (no result: L3MBTL1 inh, PI5P4Ka inh)
C=CCn1c(C(CCCC)CC(O)COCC(C)C)n[nH]c1=S (stereo not drawn)	G9a inh 31.6µM, JMJD2A Tudor 39.8µM
C=CCc1cc(C)ccc1OCCOCCN1CCN(C)CC1	G9a inh 14µM, HP1b binding inh inconclusive, JMJD2A Tudor 7.9µM, BAZ2B inh 50µM
CCOC(=O)C1=C(c2ccccc2)OC(N)=C(C#N)C1c1ccncc1 (stereo not drawn)	G9a inh 45µM
COc1ccc(C2NC(=O)c3ccccc3N2)cc1COc1ccc(NC(C)=O)cc1 (stereo not drawn)	none (no result: G9a inh, L3MBTL1 inh, PI5P4Ka inh, HP1b binding inh, BAZ2B inh)
CCOc1ccc(/C=C(\C(=O)O)c2ccc(S(=O)(=O)N3CCCCC3)s2)cc1OC	none (no result: G9a inh, BAZ2B inh)
COc1cc(-c2noc(C)c2/C=C/c2ccc(C(=O)O)cc2)cc(OC)c1OC	L3MBTL1 inh inconclusive, JMJD2A Tudor 70.8µM, BAZ2B inh inconclusive (no result: G9a inh)
O=C1CN(C(=O)COc2ccccc2F)c2ccccc2N1	G9a inh 50µM
S=c1[nH]cc(-c2ccccc2)n1-c1ccccc1	G9a inh 0.891µM, PI5P4Ka inh inconclusive, JMJD2A Tudor 28.2µM, BAZ2B inh inconclusive
COCCNC(C)C(=O)Nc1ccc(Br)cc1 (stereo not drawn)	G9a inh 11µM, JMJD2A Tudor 4µM, BAZ2B inh 50µM (no result: PI5P4Ka inh)
COCCn1c(C)cc(C2=NNC(=Nc3ccccc3F)SC2)c1C	G9a inh 7.9µM, JMJD2A Tudor 89µM, BAZ2B inh inconclusive (no result: L3MBTL1 inh)
Cc1cccn2c(=O)c3cc(C(=O)NC(C)C)n(C)c3nc12	none (no result: L3MBTL1 inh, PI5P4Ka inh)
OC(CNCc1ccccc1)COCc1ccc(Cl)cc1 (stereo not drawn)	G9a inh 10µM, BAZ2B inh 50µM
CCOc1ccc(S(=O)(=O)n2nc(C)c(S(=O)(=O)N3CCCCCC3)c2C)cc1	none (no result: L3MBTL1 inh, PI5P4Ka inh)
